# Screening results as filed in PubChem BioAssay.
# KCNQ2 inh: blocks the rat KCNQ2 potassium channel; actives 1.1% (n = 310,000); B-score at 10 µM; O88943; CHO-K1 KCNQ2, FluxOR thallium flux, 20 min; hits give low values;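 active means fluorescence ratio B-score at most minus 3 library SDs, with starting brightness B-score within 2 library SDs, cut at about -5.5 in these data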
# Target sequence (O88943 whole entry, looked up): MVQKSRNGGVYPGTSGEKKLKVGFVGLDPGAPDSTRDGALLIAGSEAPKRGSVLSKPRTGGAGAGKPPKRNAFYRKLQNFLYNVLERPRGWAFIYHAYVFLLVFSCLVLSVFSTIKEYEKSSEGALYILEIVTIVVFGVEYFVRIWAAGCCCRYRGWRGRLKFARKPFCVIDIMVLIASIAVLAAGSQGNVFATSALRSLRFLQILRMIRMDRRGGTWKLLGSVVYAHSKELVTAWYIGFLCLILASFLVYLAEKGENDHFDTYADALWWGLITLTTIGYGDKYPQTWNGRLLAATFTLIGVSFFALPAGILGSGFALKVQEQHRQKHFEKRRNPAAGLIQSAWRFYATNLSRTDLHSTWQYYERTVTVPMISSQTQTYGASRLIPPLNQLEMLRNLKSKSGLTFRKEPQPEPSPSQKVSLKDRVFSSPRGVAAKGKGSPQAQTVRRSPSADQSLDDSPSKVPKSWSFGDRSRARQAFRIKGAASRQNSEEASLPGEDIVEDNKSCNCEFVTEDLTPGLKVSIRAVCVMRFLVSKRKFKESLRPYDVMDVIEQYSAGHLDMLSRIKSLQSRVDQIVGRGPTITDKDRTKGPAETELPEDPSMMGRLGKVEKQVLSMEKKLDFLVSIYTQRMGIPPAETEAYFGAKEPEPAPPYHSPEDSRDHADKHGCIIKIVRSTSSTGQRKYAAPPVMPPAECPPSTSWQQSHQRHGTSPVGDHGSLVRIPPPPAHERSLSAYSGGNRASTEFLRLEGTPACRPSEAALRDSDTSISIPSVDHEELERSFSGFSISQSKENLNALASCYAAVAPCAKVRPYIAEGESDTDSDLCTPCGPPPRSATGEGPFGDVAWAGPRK
# KCNQ2 pot: enhances the rat KCNQ2 potassium channel. O88943. CHO-K1 KCNQ2, FluxOR thallium flux fluorescence; hits give high values. B-score at 10 µM. actives 0.54% (n = 310,000). AID 2239;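 active means fluorescence ratio B-score at least 3 SD of library B-scores, with initial fluorescence B-score within 3 of them, cut at about 5.3 in these data; same plate scores as AID 2156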;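 further: B-score of peak minus minimum over baseline fluorescence ratio after K+ and Tl+ stimulus; positive B-score means potentiation of KCNQ2 with more thallium influx and brighter signal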
# * hit, by the source's call; i = inactive; x = not tested or not shown. An excerpt weighted towards active compounds, which were near 1.6% of everything screened.
SMILES,KCNQ2 inh,KCNQ2 pot
O=C(c1cccc(-c2nnc(-c3ccccc3)o2)c1)N1CCCCCC1,-5.8*,-5.8
CC[n+]1c(/C=C/c2ccc(OC(C)=O)c(OC)c2)ccc2ccccc21,i,x
COc1cccc(CN2CCN(C(=O)c3cc(-c4ccncc4)nc4ccc(C)cc34)CC2)c1,-5.9*,-5.9
O=C(Nc1ccccc1Br)c1ccccc1-c1ccccc1,i,x
Cc1ccc(S(=O)(=O)C/N=C(/NC(=S)N(c2ccccc2)c2ccccc2)c2ccccc2)cc1,-5.9*,-5.9
O=C(CSc1nnc(C2CCCCC2)n1-c1ccccc1)NCc1ccco1,-5.6*,-5.6
CC1CCN(CCCn2c(SCC(=O)Nc3ccccc3Cl)nc3ccccc3c2=O)CC1,i,x
CC(C)(C)c1ccc(S(=O)(=O)/N=C2\C=C(NS(=O)(=O)c3ccccc3)C(=O)c3ccccc32)cc1,-6.1*,-6.1
CCc1nc2ccccc2c(C(=O)O)c1C,i,x
O=C(C1=C[C@@H](c2ccccc2)C[C@@H](OCc2ccc(CO)cc2)O1)N1CCN(Cc2ccc3c(c2)OCO3)CC1,-5.8*,-5.8
COc1cccc(CNn2cnnc2)c1O,-5.6*,-5.6
CC(C)CNC(=O)c1cccc(NC(=O)Cc2ccc(Cl)cc2)c1,i,2.2
CC(C)c1ccc2[nH]c3c(c2c1)[C@@H]1CCN2C(=O)CCC[C@H](C3)[C@H]12,i,0.62
CN1CCN(C2=C(Cl)C(=O)N(C3CCCCC3)C2=O)CC1,i,x
COc1ccc(C(C)=O)cc1CSc1nc2ccccc2c(=O)n1-c1cccc(C)c1,-6.7*,-6.7
O=C1/C(=C\c2ccc3ccccc3c2)CCCc2ccccc21,-6.5*,-6.5
O=C(N/N=C/c1ccc(OCc2ccccc2)cc1)c1ccco1,i,0.07
O=C(O)c1ccc(S(=O)(=O)/N=C2\C=C(Nc3ccccc3F)C(=O)c3ccccc32)cc1,i,3.3
Cc1ccc(-c2cc(C(=O)NCCCn3ccnc3)c3ccccc3n2)s1,i,x
CC(C)Oc1cccc(C(=O)Nc2ccccc2N2CCOCC2)c1,i,x
O=C(NCC1CCCO1)c1onc(CSc2ccc(F)c(F)c2)c1C(=O)O (stereo not given),i,x
O=C(CCNc1ccc(Cc2ccncc2)cc1)c1cccc([N+](=O)[O-])c1,i,x
CN(C)S(=O)(=O)c1ccc(S(=O)(=O)NC2CCOC(C)(C)C2)cc1 (stereo not given),i,0.32
Fc1ccccc1C1CC(c2ccco2)=Nc2ccccc2S1 (stereo not given),-7.3*,-7.3
COc1ccc(Cl)cc1C(=O)Nn1c(-c2cccs2)nc2ccccc2c1=O,i,0.19
SMILES,KCNQ2 inh,KCNQ2 pot
CC(C)N(C(=O)CSc1nc2ccccc2n1-c1ccccc1)C(C)C,-6*,-6
O=[N+]([O-])c1cc(N=Nc2ccc3ccccc3c2)ccc1O,i,0.51
CC(C)N1C(=O)CCN(C=O)c2ccccc21,i,x
CCNC(=O)CSc1nnc(C2CC2)n1-c1ccccc1,i,x
COc1ccc(N(C(=O)c2snc(C(N)=O)c2N)C(C(=O)NC2CCCC2)c2cccs2)c(OC)c1 (stereo not given),-8*,-8
COc1cc(-c2nc3ccc(C)cn3c2NCc2ccccc2)ccc1SC1CCCCC1,i,x
CCOc1cccc(-c2csc(C3COc4ccccc4O3)n2)c1 (stereo not given),i,x
C/C(=N\N=C1\NC(=O)C(CC(=O)Nc2ccccc2F)S1)C1CCCCC1 (stereo not given),i,0.25
CCN(CC)S(=O)(=O)c1ccc(N2CCOCC2)c(NC(=O)c2cccc3ccccc23)c1,i,x
CC(C)(c1ccccc1)c1ccc(OCC(O)CNC2CCN(Cc3ccccc3)CC2)cc1 (stereo not given),-8.3*,-8.3
CCCNC(=S)N1CCC(NC(=O)c2ccc(C)cc2)CC1,-7.3*,-7.3
O=C(C1=C[C@@H](C2CCCCC2)C[C@@H](OCCCCO)O1)N1CCN(Cc2ccccc2)CC1,-5.7*,-5.7
Cc1cccc(C(=O)NC(=S)NNC(=O)c2cccs2)c1,i,8.2*
O=C(NC(=S)Nc1cccc2c(O)cccc12)c1ccco1,i,0.76
Cc1cc(C)cc(OCC(=O)N(Cc2ccc(N(C)C)cc2)C2CCS(=O)(=O)C2)c1 (stereo not given),i,x
O=C(COc1cccc2ccccc12)Nc1cc(Cl)ccc1C(=O)O,i,4.6
Cn1c(SCC(=O)N2c3ccccc3CCc3ccccc32)nnc1-c1ccc(O)cc1,-5.8*,-5.8
CCOC(=O)C1(CCCc2ccccc2)CCN(C(=O)c2cnn(CC)c2)CC1,i,x
Cc1cc(NC(=O)CSc2ccc3nnc(-c4cccs4)n3n2)no1,i,1.5
CCOc1ccccc1CNn1cnnc1,i,1.5
OC(CNCc1cccc(Br)c1)c1ccccc1 (stereo not given),i,0.38
CN(C)CCOc1ccccc1Cc1ccccc1,i,0.7
Cc1ccc(C)c(N(CC(=O)N2CCCC2)S(C)(=O)=O)c1,i,0.16
Cc1ccc(-c2nnn(CC(=O)N(CCN3CCOCC3)C(C(=O)NC(C)(C)C)c3ccc(C)o3)n2)cc1 (stereo not given),-6*,-6
CC1(C)CC(=O)C(=Cc2cn(CCC#N)nc2-c2ccc(Cl)cc2)C(=O)C1,i,3.8
SMILES,KCNQ2 inh,KCNQ2 pot
O=C(CN(c1cccc(Cl)c1)S(=O)(=O)c1ccc(Cl)cc1)N1CCc2ccccc2C1,-6.5*,-6.5
CC(NC(=O)/C(C#N)=C/c1cn[nH]c1-c1ccccc1)c1ccccc1 (stereo not given),i,x
O=C(c1ccccc1)N1CCC(CC2CC(c3cccc(Br)c3)=NO2)(C(=O)NCC2CCCCC2)CC1 (stereo not given),i,x
CCCCCCNCC(=O)N1CCC(Cc2ccccc2)CC1,i,x
O=C(N/N=C/c1cc(Br)ccc1O)c1ccccc1Cl,i,9.1*
Cn1c(=O)c2ccccc2n(Cc2cccc(F)c2)c1=O,i,1
CN1CCN(CCCc2c3c(cc4c2CCC4)CCC3)CC1,i,1
COc1ccc(/C=C(/NC(=O)c2ccccc2)C(=O)NCc2ccco2)cc1,i,1.7
Cc1ccc(NC(=O)c2ccccn2)c(Br)c1,i,x
CCCn1c2ccccc2c2cnn(CC(=O)N3CCOCC3)c(=O)c21,i,3.1
CSc1nc(Cc2ccccc2)nc2ccccc12,i,x
Cc1nnc(NC(=O)C2CC(=O)N(c3ccccc3)C2)s1 (stereo not given),i,0.2
O=C1C(Cl)=C(NCCN2CCCCC2)C(=O)c2ccccc21,-5.8*,-5.8
CCOc1ccc(-c2cc(N)n(S(=O)(=O)c3ccc(OC)cc3)n2)cc1,i,2
O=C(/C=C/c1cccnc1)c1ccccc1O,-5.9*,-5.9
COc1ccc(CN2CCSc3sccc3C2=O)cc1,i,0.25
Cc1cc(NC(=O)Cn2nc([N+](=O)[O-])c(Br)c2C)no1,i,0.77
COc1ccccc1C(c1nnnn1CCc1ccccc1)N1CCN(c2ccccc2)CC1 (stereo not given),i,x
S=c1nc(-c2ccccc2)[nH]n1-c1ccccc1,i,18*
